Screening results deposited in PubChem BioAssay by several laboratories.
PP1 inh – blocks human PP1-alpha phosphatase, a PP5 counter-screen | P62136 | purified PP1alpha, OMFP fluorescence | inhibition, % at 6.7 µM | 320,000 compounds, 0.9% hits;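 active = inhibition above the mean inhibition of all tested compounds plus 3 SD, computed separately for each screening campaign, cut at about 15% in these data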
Target sequence (P62136 whole entry, looked up): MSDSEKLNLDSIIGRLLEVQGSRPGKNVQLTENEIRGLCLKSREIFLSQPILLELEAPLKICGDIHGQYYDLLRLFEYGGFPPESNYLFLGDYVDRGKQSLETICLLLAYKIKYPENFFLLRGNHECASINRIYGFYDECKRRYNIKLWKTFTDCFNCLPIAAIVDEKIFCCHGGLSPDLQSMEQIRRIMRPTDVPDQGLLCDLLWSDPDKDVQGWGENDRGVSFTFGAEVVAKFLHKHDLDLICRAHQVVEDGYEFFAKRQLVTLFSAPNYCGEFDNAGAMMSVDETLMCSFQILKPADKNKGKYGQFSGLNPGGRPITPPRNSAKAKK
NadD inh – NadD (S. aureus) enzyme inhibition | inhibition, % at 20 µM | purified NadD enzyme, colorimetric absorbance read-out | 360,000 compounds, 0.78% hits; in the data active = inhibition above about 26%
PP5 primary – inhibitors of human protein phosphatase 5 (PP5) | P53041 | purified PP5c, OMFP substrate fluorescence | inhibition, % at 6.7 µM | 320,000 compounds, 0.18% hits | AID 1987;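 active = inhibition above the campaign's mean inhibition across all tested compounds plus 3 SD, cut at about 9.5% in these data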;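 also: 0% = DMSO only and 100% = 100 µM cantharidin control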
Rpn11 block – inhibitors of human proteasome Rpn11 | human 26S proteasome, Ub4-pepOG fluorescence polarization; 20S core pre-blocked with epoxomicin | 360,000 compounds, 0.59% hits | inhibition, % at 20 µM;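 active = inhibition at 20 µM, scaled to each plate's controls, above about 33%, limit read from the data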
PREPL inh – inhibits the human prolyl oligopeptidase-like enzyme. Q4J6C6. recombinant PREPL, fluorescence polarization activity-based probe. inhibition, % at 5.96 µM. 320,000 compounds, 0.68% hits. AID 2751;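 also: 0% = enzyme with DMSO and 100% = wells lacking enzyme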
PREPL confirm – human PREPL inhibition, confirmation | 2,000 compounds, 67% hits | AID 2803 | inhibition, % at 5.96 µM | shares compounds with PREPL inh | recombinant PREPL, fluorescence polarization activity probe;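 also: 0% = protein with DMSO and 100% = wells lacking protein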
Numbers without * were called inactive; · = no result shown. An excerpt weighted towards active compounds, which were near 2.4% of everything screened. Rule as the data show it, unless noted: active = inhibition above about 43%; inactive = the rest.

SMILES	PP1 inh	NadD inh	PP5 primary	Rpn11 block	PREPL inh	PREPL confirm
COc1ccc2[nH]c3c(c2c1)CCN1C(=O)C(CC(=O)NC/C=C(\C)CCC=C(C)C)C[C@H](C(=O)N(C(C)C)C(C)C)[C@@]31C (some centres undefined)	·	9	·	-3	·	·
CCOC(=O)c1ccc2ncc(C(=O)OCC)c(Nc3ccc(N4CCOCC4)cc3)c2c1	3	-11	6	11	45*	42
CCCCN1C(=N)N([C@@H](C)CN2CCC[C@H]2CN2C(N)=NC[C@@H]2Cc2ccccc2)C[C@H]1Cc1ccccc1	·	-7	·	-3	54*	44*
CC(C)CN(CCNC(=O)CN1N=C(c2ccc(Cl)cc2)CCC1=O)CC(C)C	-2	-9	0	-1	49*	42
O=C(Cc1ccc(Cl)cc1)Nc1ccc(N2CCN(C(=O)c3ccco3)CC2)c(Cl)c1	3	4	8	2	54*	47*
COc1ccc(OCCNC(=O)c2ccc3nc(C)c(N(C)Cc4ccc(NC(C)=O)cc4)n3c2)cc1	·	5	·	-10	·	·
CCOC(=O)/C(C#N)=C\c1cc(C)n(-c2ccccc2)c1C	5	-6	3	-18	-5	·
COc1ccccc1OCc1ccc(C(=O)N(C)c2ccccc2)o1	·	-1	·	0	·	·
O=C(O)c1cc(-c2ccco2)nn1-c1ccc(Cl)cc1	·	7	·	22	·	·
COc1ccccc1Nc1ccc(N)cc1	7	8	2	1	84*	43
C/C(=N\NC(=O)c1cccc(N/N=C(\C)c2ccncc2)c1)c1ccncc1	0	-2	3	-10	52*	15
Cc1ccc(N(C)S(=O)(=O)c2ccc(-c3cc(C)no3)s2)cc1	1	2	1	-5	-38	·
N#CC1=C(N)Oc2cc(O)c(C=Nc3ccccc3)cc2C1c1ccccc1 (centres undefined)	1	5	3	2	22	·
Cc1ccc(OCC(=O)Nc2ccc(N3CCN(C(=O)c4ccco4)CC3)cc2)cc1	7	0	-2	-6	52*	43*
O=C(c1ccco1)N1CCN(c2ccc(F)cc2)CC1	-1	-3	0	-4	6	·
CC[C@@H](C)[C@@H]1CN([C@@H](CN2CCC[C@H]2CN2C(N)=NC[C@H]2C(C)C)C(C)C)C(=N)N1CCc1ccc(Cl)c(Cl)c1	·	5	·	-17	60*	50*
CC[C@@H](C)[C@@H]1CN([C@@H](C)CN2CCC[C@H]2CN2C(N)=NC[C@@H]2Cc2ccccc2)C(=N)N1CCc1ccc(Cl)c(Cl)c1	·	4	·	-19	52*	41
Cc1ccc(C)c(N2CCN(C(=S)Nc3ccc4nc(N5CCOCC5)cc(C)c4c3)CC2)c1	-1	5	5	11	54*	39
Cc1ccc(C(=O)N/N=C/c2cccc(OC(=O)/C=C/c3ccco3)c2)cn1	0	-1	3	-3	9	·
CC(=O)Nc1ccc(S(=O)(=O)N(C)Cc2ccccc2)cc1	6	7	0	2	1	·
CN(C)c1ccc(NC(=O)c2ccc(COc3cccc(Cl)c3)o2)cc1	1	-5	5	3	58*	47*
N/C(=N\c1nc2c(c(=O)[nH]1)CCC2)Nc1cccc(Cl)c1	2	2	0	-7	12	·
CC(=O)N1N=C2c3ccccc3CCC2C1c1ccc(F)cc1 (centres undefined)	-1	-4	-1	-7	9	·
COc1ccc2cc1Oc1ccc(cc1)C[C@H]1c3cc(c(OC)cc3CCN1C)Oc1c(OC)c(OC)cc3c1[C@@H](C2)N(C)CC3	2	7	1	13	52*	48*
COc1ccc(NCc2nnc(SCc3ccc(Cl)cc3)n2-c2ccccc2)cc1	6	0	5	10	52*	49*
SMILES	PP1 inh	NadD inh	PP5 primary	Rpn11 block	PREPL inh	PREPL confirm
O=C(N/N=C/c1cccnc1)c1ccc(CN2c3cccc4cccc(c34)S2(=O)=O)cc1	-1	6	1	5	-23	·
COC(=O)C1CCN(CCCOc2ccc(CN3CCN(c4ccc([N+](=O)[O-])cc4)CC3)cc2)CC1	-2	-4	2	0	52*	44*
Cc1ccc(C(=O)OCc2cc(=O)n3c(C)csc3n2)s1	0	-6	0	-5	4	·
COc1ccc(/C=N/NC(=O)c2nnn(-c3nonc3N)c2-c2cccc(OC)c2)cc1	-10	-1	-2	2	4	·
CCc1nc2sccc2c(=O)[nH]1	4	-1	0	1	20	·
COc1cc(C=NNc2ccc(S(=O)(=O)Nc3ccccc3C(=O)O)cc2[N+](=O)[O-])ccc1O	·	13	·	-7	55*	38
CCN(CCCNC(=O)C1c2ccccc2C(=O)N(CCOC)C1c1ccc(F)cc1)Cc1ccccc1 (centres undefined)	1	-9	-2	-4	49*	17
CCC1=NN2C(=N)/C(=C\c3ccc(OCCOc4ccc(NC(C)=O)cc4)c(OC)c3)C(=O)N=C2S1	-2	17	2	-3	4	·
Cn1c(NC(=O)C[n+]2cc(-c3ccc(Cl)c(Cl)c3)n3c2CCC3)cc(=O)n(C)c1=O	4	-4	3	-6	60*	51*
Nc1nn(-c2ccccc2)c(N)c1N=Nc1cccc(F)c1	0	4	5	-1	65*	60*
NC(=O)CC(NC(=O)Cc1ccc(Br)cc1)c1ccc(N2CCCCCCC2)c([N+](=O)[O-])c1 (centres undefined)	7	-11	1	0	8	·
CCc1oc(C(=O)O)cc1CN(CC)CC	1	-1	2	3	1	·
O=C1C(NS(=O)(=O)c2cccs2)=C(N2CCN(c3cccc(Cl)c3)CC2)C(=O)c2ccccc21	7	30*	9	-13	58*	56*
COc1cc(NC(C)CCCN)c2ncccc2c1 (centres undefined)	16*	-81	5	10	57*	39
COC(=O)c1ccc(NC(=O)C2CC2)o1	2	2	1	-4	10	·
CC(C)(C)OC(=O)NCc1ccc(CNC(=O)c2ncn(Cc3ccccc3)c2C(=O)NCc2ccc(CNC(=O)OC(C)(C)C)cc2)cc1	·	12	·	3	1	·
CN(C)c1ccc(C(CNC(=O)c2ccc(-c3ccccc3)cc2)N2CCOCC2)cc1 (centres undefined)	10	-4	1	-5	47*	65*
N#Cc1ccc(-c2c(-c3ccccc3)ncc3cc(F)ccc23)cc1	2	0	3	-5	-12	·
O=C(NCCc1ccccc1)c1ccc2c(=O)[nH]c3c(C(=O)NCC4CCCO4)sc(=S)n3c2c1 (centres undefined)	5	23	1	10	93*	90*
CCN(CC)C(=O)Cn1nc(-c2ccncc2)nc1SCC(=O)Nc1ccc(OC)cc1	4	-2	2	0	7	·
CCSc1nnc(NC(=O)C2Cc3ccccc3CN2S(=O)(=O)CC)s1 (centres undefined)	5	8	1	8	5	·
Cc1sc2nc(CSc3ncn[nH]3)[nH]c(=O)c2c1C	0	-3	0	-1	-5	·
CC(C)C[C@@H]1CN=C(N)N1C[C@@H]1CCCN1C[C@@H](C(C)C)N1C[C@@H](Cc2ccccc2)N(CCCC2CCCC2)C1=N	·	1	·	-10	60*	51*
